Test results published in PubChem BioAssay.
Activity calls are given as the source filed them.

Assays:
[1] = small molecules captured by biotinylated probe aFSTL3 – biochemical, small-molecule microarray, fluorescence 635/667, stem cell growth factor project, primary screen (AID 1064); settings: higher = more signal;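 note: measures binding of the biotinylated anti-FSTL3 antibody to printed compounds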
[2] = binders from COS7 lysate, DM2A8 probe, primary screen, torsin A project, cell lysate, small-molecule microarray, fluorescence 635/667 (AID 1065); settings: higher = more signal, COS7 lysate expressing mutant human TOR1A
[3] = small molecules captured by biotinylated probe aFGF2 – biochemical, small-molecule microarray, fluorescence 635/667, stem cell growth factor project, primary screen (AID 1067); settings: higher = more signal;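 note: measures binding of biotinylated aFGF2 protein to printed compounds on slides; z-score merges feature fluorescence and signal-to-noise across triplicate slides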
[4] = small molecules captured by biotinylated probe aFGF10 – biochemical, small-molecule microarray, fluorescence 635/667, stem cell growth factor project, primary screen (AID 1071); settings: higher = more signal;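 note: score merges 667 nm spot intensity and signal to noise from triplicate slides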
[5] = biological target: Neurogenic locus notch homolog protein 2 (Homo sapiens) (UniProt Q04721); assay: small molecules binding Notch2 protein – biochemical, small-molecule microarray, 635 nm fluorescence, stem cell growth factors, primary screen (AID 1073); settings: higher = more signal
Chain of Neurogenic locus notch homolog protein 2 (Homo sapiens) (Q04721 whole entry, looked up, canonical isoform): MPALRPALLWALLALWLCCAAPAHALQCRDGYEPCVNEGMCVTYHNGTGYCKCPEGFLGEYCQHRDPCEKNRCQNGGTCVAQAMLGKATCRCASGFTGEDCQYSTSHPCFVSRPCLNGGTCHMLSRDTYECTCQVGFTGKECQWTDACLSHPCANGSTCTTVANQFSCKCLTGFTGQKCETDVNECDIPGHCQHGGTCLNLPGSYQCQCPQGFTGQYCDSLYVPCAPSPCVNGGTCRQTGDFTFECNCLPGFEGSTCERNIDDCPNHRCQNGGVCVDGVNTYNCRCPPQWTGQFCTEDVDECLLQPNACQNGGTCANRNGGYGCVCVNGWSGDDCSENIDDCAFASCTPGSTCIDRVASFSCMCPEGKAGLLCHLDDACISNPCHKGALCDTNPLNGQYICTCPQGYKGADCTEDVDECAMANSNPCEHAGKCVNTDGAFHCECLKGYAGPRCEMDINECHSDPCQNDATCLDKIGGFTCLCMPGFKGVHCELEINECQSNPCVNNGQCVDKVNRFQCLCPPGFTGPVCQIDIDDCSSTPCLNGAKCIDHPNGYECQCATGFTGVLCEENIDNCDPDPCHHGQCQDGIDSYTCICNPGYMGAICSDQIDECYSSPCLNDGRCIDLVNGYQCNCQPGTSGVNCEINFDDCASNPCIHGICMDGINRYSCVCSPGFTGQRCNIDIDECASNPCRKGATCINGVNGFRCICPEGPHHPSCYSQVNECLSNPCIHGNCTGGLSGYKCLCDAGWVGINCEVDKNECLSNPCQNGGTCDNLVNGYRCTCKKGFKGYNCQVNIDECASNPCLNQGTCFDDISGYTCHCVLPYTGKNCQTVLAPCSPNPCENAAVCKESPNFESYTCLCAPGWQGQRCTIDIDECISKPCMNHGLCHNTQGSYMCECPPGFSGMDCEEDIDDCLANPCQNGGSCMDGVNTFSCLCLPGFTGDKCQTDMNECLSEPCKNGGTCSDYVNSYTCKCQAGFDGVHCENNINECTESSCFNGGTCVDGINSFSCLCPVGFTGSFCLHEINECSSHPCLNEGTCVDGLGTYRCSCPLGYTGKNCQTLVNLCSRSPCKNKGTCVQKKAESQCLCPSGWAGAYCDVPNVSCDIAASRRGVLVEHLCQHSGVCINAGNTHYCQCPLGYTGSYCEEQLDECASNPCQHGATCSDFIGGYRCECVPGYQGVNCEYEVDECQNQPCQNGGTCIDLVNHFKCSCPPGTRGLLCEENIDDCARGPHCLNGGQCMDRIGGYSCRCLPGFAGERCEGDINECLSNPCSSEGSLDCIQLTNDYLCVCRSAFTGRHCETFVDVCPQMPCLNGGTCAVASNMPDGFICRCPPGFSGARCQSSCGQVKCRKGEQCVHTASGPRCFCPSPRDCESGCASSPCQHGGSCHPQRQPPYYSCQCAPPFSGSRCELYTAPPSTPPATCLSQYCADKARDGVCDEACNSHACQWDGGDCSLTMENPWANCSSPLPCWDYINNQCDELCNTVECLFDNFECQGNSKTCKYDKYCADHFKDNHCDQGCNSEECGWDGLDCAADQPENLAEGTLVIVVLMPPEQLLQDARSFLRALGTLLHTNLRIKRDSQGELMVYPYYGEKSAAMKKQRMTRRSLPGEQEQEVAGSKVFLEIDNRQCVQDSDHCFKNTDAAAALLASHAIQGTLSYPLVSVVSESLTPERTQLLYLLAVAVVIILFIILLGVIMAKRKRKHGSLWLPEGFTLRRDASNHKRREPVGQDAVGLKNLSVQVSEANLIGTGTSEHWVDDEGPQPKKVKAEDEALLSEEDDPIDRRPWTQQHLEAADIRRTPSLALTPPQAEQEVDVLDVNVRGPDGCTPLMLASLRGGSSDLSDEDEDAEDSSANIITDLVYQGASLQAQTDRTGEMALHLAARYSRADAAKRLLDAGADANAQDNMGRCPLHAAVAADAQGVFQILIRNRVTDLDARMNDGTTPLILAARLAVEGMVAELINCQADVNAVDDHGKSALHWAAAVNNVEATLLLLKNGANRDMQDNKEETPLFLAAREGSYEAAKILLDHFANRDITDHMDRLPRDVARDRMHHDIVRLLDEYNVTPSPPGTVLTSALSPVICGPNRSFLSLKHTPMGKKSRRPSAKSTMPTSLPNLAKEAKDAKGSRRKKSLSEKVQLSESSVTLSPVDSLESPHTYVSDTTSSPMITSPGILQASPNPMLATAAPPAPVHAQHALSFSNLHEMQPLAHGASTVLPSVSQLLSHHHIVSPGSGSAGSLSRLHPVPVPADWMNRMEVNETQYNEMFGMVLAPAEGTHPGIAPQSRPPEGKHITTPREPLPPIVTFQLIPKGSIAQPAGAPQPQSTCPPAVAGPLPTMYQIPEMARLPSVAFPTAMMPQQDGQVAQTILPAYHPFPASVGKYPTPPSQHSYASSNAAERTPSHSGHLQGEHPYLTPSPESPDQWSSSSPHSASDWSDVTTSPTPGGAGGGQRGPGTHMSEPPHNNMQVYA

[6] = biological target: Pro-neuregulin-1, membrane-bound isoform (Homo sapiens) (UniProt Q02297); assay: small molecules binding neuregulin-1 protein – biochemical, small-molecule microarray, fluorescence 635/667, psychiatric disease protein project, primary screen (AID 1075); settings: NRG1 binding, 635 nm fluorescence, higher = more signal;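 note: score combines 667 nm spot fluorescence with signal to noise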
Chain of Pro-neuregulin-1, membrane-bound isoform (Homo sapiens) (Q02297 whole entry, looked up, the tested form may be a part, canonical isoform): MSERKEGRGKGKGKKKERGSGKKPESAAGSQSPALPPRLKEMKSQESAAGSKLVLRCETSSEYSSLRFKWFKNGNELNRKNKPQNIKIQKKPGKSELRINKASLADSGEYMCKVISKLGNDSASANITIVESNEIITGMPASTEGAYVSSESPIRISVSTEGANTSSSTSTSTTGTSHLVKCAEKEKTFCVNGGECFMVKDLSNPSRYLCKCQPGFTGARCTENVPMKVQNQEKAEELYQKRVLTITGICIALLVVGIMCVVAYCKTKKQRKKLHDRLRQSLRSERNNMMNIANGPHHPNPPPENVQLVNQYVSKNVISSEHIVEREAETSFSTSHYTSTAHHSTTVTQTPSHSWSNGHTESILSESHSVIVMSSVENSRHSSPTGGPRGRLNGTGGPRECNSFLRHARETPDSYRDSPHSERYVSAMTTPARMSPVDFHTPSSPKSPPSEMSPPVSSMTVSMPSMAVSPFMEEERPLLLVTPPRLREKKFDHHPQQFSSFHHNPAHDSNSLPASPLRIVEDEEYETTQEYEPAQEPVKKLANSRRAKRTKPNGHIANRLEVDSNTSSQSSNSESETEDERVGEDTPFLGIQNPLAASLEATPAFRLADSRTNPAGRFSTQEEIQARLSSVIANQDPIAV

[7] = tested on: Neuregulin-1 EGF-like domain; assay: small molecules binding NRG1 EGF domain – biochemical, small-molecule microarray, 635 nm fluorescence, primary screen (AID 1081); settings: higher = more signal;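 note: binding of the protein to compounds printed on small-molecule microarray slides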
[8] = FRG1 expression reporter modulators in myotubes – cell-based, C2C12 myotubes, firefly/Renilla luciferase, luminescence, FRG1 inhibition for FSHD, primary screen (AID 1084); settings: FRG1 promoter luciferase, higher = more signal, called active from +8 up or from −8 down
[9] = small molecules captured by biotinylated probe aFST – biochemical, small-molecule microarray, fluorescence 635/667, stem cell growth factor project, primary screen (AID 1086); settings: higher = more signal;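 note: score merges 667 nm fluorescence with signal-to-noise of each printed compound spot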
[10] = binders of probe aHhip on microarray, primary screen, stem cell growth factor project, biochemical, small-molecule microarray, fluorescence 635/667 (AID 1087); settings: higher = more signal;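 note: score merges spot fluorescence at 667nm with spot signal to noise ratio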

Row | SMILES | composite z-score [1] | composite z-score [2] | composite z-score [3] | composite z-score [4] | composite z-score [5] | composite z-score [6] | composite z-score [7] | z-score [8] | composite z-score [9] | composite z-score [10]
1 | CN1C(=O)C2C=CC(C(O)c3ccc([N+](=O)[O-])cc3)N(N3CCCCC3)C2C1=O (stereo not given) | 1.11 | -0.306 | 0.132 | 0.695 | 1.6 | 1.3 | 0.961 | 0.198 (inactive) | 1.36 | -0.365
2 | CCOC(=O)C[C@H]1[C@H](OC(=O)c2cc3ccccc3oc2=O)[C@@H](NC(=O)c2ccccc2)c2cc(OCCCO)ccc2N1C(=O)c1ccc2ccccc2n1 | -0.408 | -0.373 | -0.0878 | 0.8 | 0.889 | 0.0325 | 1.18 | -0.757 (inactive) | 0.312 | -0.0346
3 | CC(CO)N1C(=O)[C@@H]2C3C(=O)OCCC/C=C\[C@H]3OC23C=CCN(C(C)(C)C)C(=O)[C@@H]13 (stereo not given in full) | 0.104 | 0.733 | -0.0971 | 0.255 | 0.162 | 0.182 | 1.17 | -1.23 (inactive) | -0.269 | 0.0373
4 | C=CC[C@]1(C(=O)NCCCOC)N=C(c2ccc(OCCCO)cc2)O[C@H]1c1ccccc1CN=[N+]=[N-] | 1.07 | 0.717 | -0.0981 | 0.807 | 1.49 | 1.3 | 1.08 | 0.373 (inactive) | 0.952 | 0.335
5 | CC(C)[Si]1(C(C)C)O[C@@H](c2ccccc2)c2cc(-c3ccc(-c4ccc(Cl)c(Cl)c4)o3)nc(-c3ccccc3)c21 | -0.104 | 0.291 | -0.0953 | -0.0933 | -0.0802 | 0.398 | -0.39 | 0.97 (inactive) | 0.0481 | -0.0645
6 | COCCOC(=O)N1C(=O)[C@@]2(c3cc(C#Cc4ccc(OC)cc4)ccc31)[C@H](c1ccc(O)cc1)N1[C@H](c3ccccc3)[C@H](c3ccccc3)OC(=O)[C@H]1[C@@H]2C(=O)N1CCc2cc(OC)c(OC)cc2C1 | 0.0419 | 0.87 | 0.0415 | 0.475 | 0.971 | 0.71 | 0.898 | -0.0112 (inactive) | 0.611 | 0.0873
7 | C=CCOC(=O)[C@@H]1[C@H]2C(=O)O[C@H](c3ccccc3)[C@H](c3ccccc3)N2[C@H](c2ccc(OCCOC(=O)[C@@H]3C[C@@H]4C(=O)NCC(=O)N4[C@@H]3c3ccc(O)cc3)cc2)[C@@]12C(=O)Nc1ccc(I)cc12 | -0.415 | 0.778 | 0.0428 | 0.371 | 0.364 | 1.04 | 1.26 | 1.12 (inactive) | 0.0347 | -0.0391
8 | COC(=O)C(CC#Cc1ccc2c(c1)[C@]1(C(=O)N2)[C@H](c2ccc(OCCO)cc2)N2[C@H](c3ccccc3)[C@H](c3ccccc3)OC(=O)[C@H]2[C@@H]1C(=O)Nc1nc2ccccc2s1)C(=O)OC | -0.319 | -0.164 | 0.0519 | 0.465 | 1.03 | 1.36 | 1.19 | 2.62 (inactive) | 0.582 | 0.0156
9 | COc1cc2c(cc1OC)CN(C(=O)[C@H]1[C@@H]3C(=O)O[C@@H](c4ccccc4)[C@@H](c4ccccc4)N3[C@@H](c3ccc(O)cc3)[C@]13C(=O)Nc1ccccc13)CC2 | 0.418 | 0.814 | -0.0282 | 0.681 | -0.0554 | 1.41 | 1.38 | -1.09 (inactive) | -0.0422 | 0.0129
10 | CCCC[C@@H]1C[C@H]1[C@@H](NC(=O)C(C)(C)C)c1ccc(C(F)(F)F)cc1 | 1.54 | 0.466 | -0.0785 | -0.38 | -1.36 | 0.669 | 0.55 | -0.571 (inactive) | -0.347 | 0.235
11 | CC(C)N1C(=O)C[C@@](C(=O)NCC(F)(F)F)(c2ccc([N+](=O)[O-])cc2)[C@H]1c1ccc(CO)cc1 | 0.27 | 0.513 | -0.147 | -0.336 | -0.545 | 0.769 | 0.541 | -0.468 (inactive) | -0.531 | -0.0994
12 | COc1ccc(CCNC(=O)[C@@H]2c3ccccc3C(=O)N(Cc3ccccc3Cl)[C@H]2c2ccc(CO)cc2)cc1 | 0.199 | 0.0795 | -0.123 | 0.218 | 0.586 | 0.8 | 1.38 | -2.28 (inactive) | 0.19 | -0.214
13 | COC(=O)[C@@]1(CCS(=O)(=O)c2ccccc2)N=C(c2ccc(OCCCO)cc2)O[C@H]1c1ccccc1CN=[N+]=[N-] | 0.959 | 0.38 | -0.0533 | -0.303 | 0.914 | 0.975 | 1.23 | -3.26 (inactive) | 0.883 | -0.0634
